Most compounds without a hit are left out; they make up all but 4.2% or so of the library.
Sfp PPTase inh: blocks B. subtilis Sfp PPTase activity; Potency, µM, inactives show largest response in the series, negative = inhibition, most hits filed as inhibitors; AID 1490; Biochemical Sfp PPTase activity, qHTS; Q9F4F7; actives 3.5% (n = 310,000);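 note: the enzyme is Sfp with the accession as filed and its product quenches rhodamine fluorescence; 0% = enzyme reaction without inhibitor and -100% = no enzyme wells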
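Sfp 15 nM + cpd, 15 min RT; start w/ rhodamine-CoA 5 uM, BHQ-2-YbbR 12.5 uM (final); 50 mM Hepes pH 7.6, 10 mM MgCl2, 0.01% NP-40, 0.01% BSA; read 525/598 nm at 0 and 30 min.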
PLK1 PBD block: inhibitors of human PLK1 polo-box domain binding; P53350; Plk1 PBD binding of FITC phosphopeptide, fluorescence polarization; Potency, µM, inactives show max response, negative = inhibition, hits mostly inhibitors; actives 2.8% (n = 360,000); note: series mostly up to about 57 µM; nearly all actives have a fitted effect of over 65% in size
12-LOX inh: blocks human arachidonate 12S-lipoxygenase; P18054; AID 1671190; purified 12hLO, xylenol orange hydroperoxide absorbance; Potency, µM (top dose mostly 108 µM), without a hit: at the top dose activity change, negative = inhibition, usual class: inhibitors; actives 1.1% (n = 580,000)
Target sequence (P18054 whole entry, looked up): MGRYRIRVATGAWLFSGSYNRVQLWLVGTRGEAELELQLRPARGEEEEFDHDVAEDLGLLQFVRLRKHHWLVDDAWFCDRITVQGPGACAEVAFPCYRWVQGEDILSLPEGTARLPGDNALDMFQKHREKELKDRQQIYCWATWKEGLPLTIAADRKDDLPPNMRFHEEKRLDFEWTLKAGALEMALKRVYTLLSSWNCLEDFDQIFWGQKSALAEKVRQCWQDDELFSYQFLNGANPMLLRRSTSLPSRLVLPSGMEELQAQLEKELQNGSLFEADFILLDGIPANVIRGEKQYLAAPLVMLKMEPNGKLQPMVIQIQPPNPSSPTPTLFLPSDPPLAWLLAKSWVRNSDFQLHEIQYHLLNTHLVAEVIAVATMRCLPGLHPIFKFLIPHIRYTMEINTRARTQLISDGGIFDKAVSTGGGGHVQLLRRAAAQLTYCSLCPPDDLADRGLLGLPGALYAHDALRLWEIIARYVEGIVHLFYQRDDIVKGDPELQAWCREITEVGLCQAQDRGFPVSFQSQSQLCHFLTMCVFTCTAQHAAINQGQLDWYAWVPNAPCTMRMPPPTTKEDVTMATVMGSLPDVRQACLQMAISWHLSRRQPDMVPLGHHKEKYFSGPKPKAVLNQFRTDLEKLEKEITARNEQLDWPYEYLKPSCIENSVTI
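Purified human 12hLO at 150 nM in 25 mM Hepes, 0.01% Triton X-100, pH 7.0, preincubated 15 min at room temperature with compound. Reaction started with 40 uM arachidonic acid, 30 min at room temperature. Hydroperoxide measured by Fe-xylenol orange, 573/405 nm absorbance ratio.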
VDR inh: blocks the human vitamin D receptor. P11473. VDR-SRC2-3 peptide fluorescence polarization, 2 h. Potency, µM, without a hit: max response, negative = inhibition, usual class: inhibitors. actives 0.93% (n = 400,000)
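Two reagent solutions held at 4 deg C in the dark were dispensed, compounds pinned at 23 nl, and the mixture incubated 2 h at room temperature. Read-out: fluorescence polarization of VDR–SRC2-3 peptide binding.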
An asterisk follows results filed as active; i = inactive; ? = inconclusive; · = no result given; [ ] = dose if it differs, or a comment. Calls come from the whole dose curve; as a rule, active = well fitted curve in the direction sought with a large enough effect; inconclusive = small, poorly fitted or top-dose-only effect, or another doubt; inactive = no such curve, though single readings can be large; an effect the other way counts as inactive or inconclusive. Unless noted, % is set by controls: 0 for no effect and ±100 for the full control effect; potency is the fitted concentration of half-maximal effect.

SMILES	Sfp PPTase inh	PLK1 PBD block	12-LOX inh	VDR inh
COc1ccc(C(c2c(O)nc(SC)n(C)c2=O)c2c(O)nc(SC)n(C)c2=O)cc1O	50µM*	-12%	6%	-20%
N#CCCSCc1ccc2oc(C(=O)O)cc2c1	7%	-10%	-6%	-7%
CN1C[C@H](C(=O)Nc2cccc(F)c2)C[C@H]1c1cccc(C(F)(F)F)c1	·	·	20µM*	·
COCc1nc(C2CCN(C(=O)c3ccccn3)C2)no1 (centres undefined)	·	·	19%	·
Cc1cccc(C)c1NC(=O)CCl	·	·	7%	·
O=C(NCc1ccco1)Nc1cccs1	18µM*	-11%	?	-2%
COc1ccc(-c2sc(Nc3ccccc3)n[n+]2-c2ccc(F)cc2)cc1Br	15%	?	?	-11%
COc1cc2c(cc1OC)-c1cc(NCc3ccccn3)nc(=O)n1CC2	20%	-20%	7.9µM*	-15%
CCN=c1scc(C)n1/N=C/c1ccc(O)c(O)c1O	8.9µM*	6.7µM*	?	-12%
COC(=O)/C=C1\SC(=NC(=O)c2ccc(-c3ccccc3)cc2)NC1=O	·	19µM*	?	-9%
COC(=O)C1CN(Cc2ccc(OC)cc2)CCS(=O)(=O)N1Cc1cn(Cc2ccc(C)cc2)nn1 (centres undefined)	·	·	-26%	·
O=C(O)C1CCCCC1C(=O)Nc1nc(-c2ccc(Cl)s2)cs1 (centres undefined)	22µM*	?	?	-1%
Cc1cc(C)c2cc(CN(Cc3ccco3)C(=S)NCC3CCCO3)c(=O)[nH]c2c1 (centres undefined)	20µM*	-27%	?	-12%
CCOC(=O)c1c(/N=C/c2cccc([N+](=O)[O-])c2O)sc(C)c1C	40µM*	?	?	?
COCCNc1nc(NCc2ccccc2OC)c2cnn(C)c2n1	·	·	13µM*	10%
COc1ccc(CNC(=O)c2cn(Cc3ccccc3OC)c(=O)s2)cc1	·	2%	2%	·
CON=C(C(=O)N[C@@H]1C(=O)N2C(C(=O)O)=C(Cn3ccc(=N)n3CCO)CS[C@H]12)c1csc(N)n1	·	·	-3%[57.4 µM]	·
C[C@@H](CSc1ccccc1)CN1CC[C@H](O)CCC1=O	4%	-13%	7%	-12%
COCCCn1c(O)c(/C=C2\N=C(C#N)C(=Nc3ccc(C)cc3)O2)sc1=S	13µM*	10%	?	-1%
O=C1Nc2ccccc2CN(Cc2ccc(Cl)cc2)C12CCNC2 (centres undefined)	·	·	20µM*	·
COc1ccccc1N1C(=O)c2cccc3c(Cl)ccc(c23)C1=O	-1%	-2%	-12%	2%
O=C(NCc1ccccn1)c1ccc(/C=N/O)nc1	50µM*	-4%	?	-2%
Cc1ccc(C(NC(=O)C2CCCCC2)c2c(O)ccc3ccccc23)cc1 (centres undefined)	11%	4%	3%	-21%
O=C(CCN1C(=O)/C(=C/c2cccs2)SC1=S)Nc1ccc(C(=O)O)c(O)c1	-16%	27µM*	?	9%
CC(=O)c1ccc(NC(=O)CNc2cc(S(=O)(=O)N3CCOCC3)ccc2N2CCCC2)cc1	·	-13%	-11%	-9%
SMILES	Sfp PPTase inh	PLK1 PBD block	12-LOX inh	VDR inh
CCOC(=O)c1cc(NC(=O)CNCC(c2ccccc2)N(C)C)cc(C(=O)OCC)c1 (centres undefined)	-24%	0%	0%	-7%
Cc1ccc2nc(SCC(=O)c3ccc4c(c3)OCO4)[nH]c2c1	45µM*	-14%	-13%	4%
Cc1ccccc1N(CC(N)=O)S(C)(=O)=O	3%	0%	30%	-17%
CC(NC(=O)C1CCCN1C(=O)OCc1ccccc1)c1ccccc1 (centres undefined)	-15%	-5%	-4%	6%
CC(=O)c1ccc(NC(=O)Nc2sc(NS(=O)(=O)c3ccccc3)nc2C)cc1	?	-28%	?	-2%
CCCn1cc(S(=O)(=O)CC(=O)N2CCc3ccccc32)c2ccccc21	-4%	30µM*	13%	?
CC(OC(=O)CNC(=O)c1ccco1)C(=O)N(C)c1ccccc1 (centres undefined)	22%	27µM*	2%	-15%
O=C(c1ccc(F)cc1)N1CCCC(c2nc(-c3ccncc3)no2)C1 (centres undefined)	·	-2%	-2%	12%
C=CCn1c(Cc2nc3ccc(Cl)cc3[nH]2)n[nH]c1=S	50µM*	-25%	9%	-4%
CC(=O)c1cccc(C(C)=O)n1	·	·	-13%	·
CCOC(=O)c1cnc2ccc(C(=O)OC)cc2c1Nc1ccc(C(=O)O)cc1	21%	-17%	-11%	-1%
Cc1ccc(NS(=O)(=O)c2ccc(C(=O)NCC3CCCO3)cc2)cc1 (centres undefined)	18%	-7%	-3%	-26%
Cc1cc(C)cc(N2CCC(NC(=O)c3cc(C)ccc3C)C2=O)c1 (centres undefined)	·	·	10%	·
CN(Cc1ccccn1)C(=O)c1cc(COc2ccc(F)cc2Cl)on1	·	4%	-7%	·
COc1ccc2c(c1)CC/C(=C\Nc1ccc3c(c1)OCO3)C2=O	22µM*	-18%	?	-14%
Cc1ccc2cc(CN(CC3CCCO3)C(=S)NCc3ccco3)c(=O)[nH]c2c1C (centres undefined)	32µM*	15µM*	?	-13%
CCc1nn2c(=O)c(S(=O)(=O)Nc3ccc(C)c(C)c3)c(C)nc2s1	·	·	-17%	-9%
CCc1nc2c(OCC(=O)C(C)(C)C)cccn2c1N(C)C(=O)c1cccs1	·	1%	?	·
O=c1[nH]c2ccc(Cl)cc2c(O)c1Cc1ccccc1	50µM*	-8%	-5%	19%
Cc1ccc2c(c1)N(C(=O)CCC(=O)NCC(C)c1ccccc1)CC(C)O2 (centres undefined)	6%	-7%	0%	-2%
O=C(O)COc1cccc(/C=C2/SC(=S)N(Cc3ccccc3)C2=O)c1	1%	24µM*	?	79µM*
O=c1[nH][nH]c(=S)n1-c1ccccc1C(F)(F)F	7.9µM*	·	·	·
COc1ccc(C(c2c(C)[nH]n(-c3ccccc3)c2=O)c2c(C)[nH]n(-c3ccccc3)c2=O)cc1OC	1%	2.7µM*	?	-8%
COc1ccc(OC)c(C(=O)NC(CC(N)=O)c2ccc(NCc3ccccn3)c([N+](=O)[O-])c2)c1 (centres undefined)	11%	-17%	7%	-4%
O=S(=O)(c1ccc(NC(=S)Nc2ccc3c(c2)OCO3)cc1)N1CCOCC1	-43%	-30%	-21%	-6%
SMILES	Sfp PPTase inh	PLK1 PBD block	12-LOX inh	VDR inh
Cc1ccc(CCN2CCC3(Cc4ccccc4CN([S+](C)(=O)[O-])C3)C2)cc1 (centres undefined)	·	·	7.1µM*	·
COc1cc(OC)cc(C(=O)NC2CCN(CC(=O)Nc3cccc4ccccc34)CC2)c1	4%	-4%	440%	15%
Cc1cccc(C(=O)OCC(=O)c2c(N)n(CC(C)C)c(=O)n(C)c2=O)c1[N+](=O)[O-]	·	1%	-30%	5%
Cc1cccc(NC(=O)c2cc3n(n2)C(C(F)(F)F)CC(C2CC2)N3)c1C (centres undefined)	3%	0%	-4%	3%
S=c1[nH]c(-c2ccccc2)cn1/N=C/c1ccc(Br)cc1	11%	-14%	40µM*	?
C/C(=N\Nc1ccc(F)cc1F)c1ccccc1O	-1%	0%	?	7%
CN(CCOc1ccccc1)CC(=O)Nc1ccc(S(=O)(=O)N2CCCC2)cc1	56µM*	-1%	0%	-15%

Bioassay records as filed in PubChem.
